# In PubChem BioAssay (NCATS):
# Results filed as inconclusive are left out. Where a call stands in place of a potency, no number is given. Active and inactive are the calls of the source. Calls come from the whole dose curve; as a rule, active = well fitted inhibition curve with a large enough effect; inconclusive = small, poorly fitted or top-dose-only effect; inactive = flat fitted curve, though single readings scatter. Peptide text beside a SMILES is read from it.
# Experiments:
# [1] = target: Luciferin 4-monooxygenase (Photinus pyralis) (UniProt P08659); experiment: Biochemical firefly luciferase enzyme assay for NPC (AID 624030);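 note: purified P. pyralis luciferase at 10 nM with luciferin and ATP substrate; nearly all actives have a fitted effect of over 70% in size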
# In short: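 Purified P. pyralis luciferase at 10 nM in 50 mM Tris Acetate (final), luminescence read within 5 minutes of enzyme addition to compounds. Activity normalised to PTC124 versus DMSO; concentration-response curves classed by r2, magnitude and activity.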
# [2] = system: 7G8; experiment: qHTS profiling for inhibitors of Plasmodium falciparum proliferation (AID 504749); note: nearly all actives have a fitted effect of over 60% in size; note: potency is the fitted concentration of half-maximal effect; settings: P. falciparum in erythrocytes, SYBR Green DNA, 72 h; series mostly up to 12.8 µM
# In short: (§1)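 Each compound contacts P. falciparum-infected red blood cells for 72 h at 37 C; lysis buffer (Tris, EDTA, saponin, Triton X, SYBR Green I) is added and fluorescence measured next morning; values normalized to controls.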
# [3] = system: AA1029; experiment: as above; settings: P. falciparum in erythrocytes, SYBR Green DNA, 72 h; series mostly up to 12.8 µM
# In short: as §1
# [4] = system: ATS95; experiment: as above; settings: P. falciparum in erythrocytes, SYBR Green DNA, 72 h; series mostly up to 12.8 µM
# In short: as §1
# [5] = system: CP194; experiment: as above; settings: P. falciparum in erythrocytes, SYBR Green DNA, 72 h; series mostly up to 12.8 µM
# In short: as §1
# [6] = system: CP215; experiment: as above; settings: P. falciparum in erythrocytes, SYBR Green DNA, 72 h; series mostly up to 12.8 µM
# In short: as §1
# [7] = system: DIV17; experiment: as above; settings: P. falciparum in erythrocytes, SYBR Green DNA, 72 h; series mostly up to 12.8 µM
# In short: as §1
# [8] = system: Dd2; experiment: as above; settings: P. falciparum in erythrocytes, SYBR Green DNA, 72 h; series mostly up to 12.8 µM
# In short: as §1
# [9] = system: GB4; experiment: as above; settings: P. falciparum in erythrocytes, SYBR Green DNA, 72 h; series mostly up to 12.8 µM
# In short: as §1
# [10] = system: ICS; experiment: as above; settings: P. falciparum in erythrocytes, SYBR Green DNA, 72 h; series mostly up to 12.8 µM
# In short: as §1
# [11] = system: P93_24; experiment: as above; settings: P. falciparum in erythrocytes, SYBR Green DNA, 72 h; series mostly up to 12.8 µM
# In short: as §1
# [12] = system: P94_40; experiment: as above; settings: P. falciparum in erythrocytes, SYBR Green DNA, 72 h; series mostly up to 12.8 µM
# In short: as §1
# [13] = system: PC15; experiment: as above; settings: P. falciparum in erythrocytes, SYBR Green DNA, 72 h; series mostly up to 12.8 µM
# In short: as §1
# [14] = system: TAB109; experiment: as above; settings: P. falciparum in erythrocytes, SYBR Green DNA, 72 h; series mostly up to 12.8 µM
# In short: as §1
# [15] = system: CP250; experiment: as above; settings: P. falciparum in erythrocytes, SYBR Green DNA, 72 h; series mostly up to 12.8 µM
# In short: as §1
# [16] = system: CP256; experiment: as above; settings: P. falciparum in erythrocytes, SYBR Green DNA, 72 h; series mostly up to 12.8 µM
# In short: as §1
# [17] = system: CP266; experiment: as above; settings: P. falciparum in erythrocytes, SYBR Green DNA, 72 h; series mostly up to 12.8 µM
# In short: as §1
# [18] = system: CP286; experiment: as above; settings: P. falciparum in erythrocytes, SYBR Green DNA, 72 h; series mostly up to 12.8 µM
# In short: as §1
# [19] = system: FAB9; experiment: as above; settings: P. falciparum in erythrocytes, SYBR Green DNA, 72 h; series mostly up to 12.8 µM
# In short: as §1
# [20] = system: JCK; experiment: as above; settings: P. falciparum in erythrocytes, SYBR Green DNA, 72 h; series mostly up to 12.8 µM
# In short: as §1
# Luciferin 4-monooxygenase (Photinus pyralis), sequence (P08659 whole entry, looked up): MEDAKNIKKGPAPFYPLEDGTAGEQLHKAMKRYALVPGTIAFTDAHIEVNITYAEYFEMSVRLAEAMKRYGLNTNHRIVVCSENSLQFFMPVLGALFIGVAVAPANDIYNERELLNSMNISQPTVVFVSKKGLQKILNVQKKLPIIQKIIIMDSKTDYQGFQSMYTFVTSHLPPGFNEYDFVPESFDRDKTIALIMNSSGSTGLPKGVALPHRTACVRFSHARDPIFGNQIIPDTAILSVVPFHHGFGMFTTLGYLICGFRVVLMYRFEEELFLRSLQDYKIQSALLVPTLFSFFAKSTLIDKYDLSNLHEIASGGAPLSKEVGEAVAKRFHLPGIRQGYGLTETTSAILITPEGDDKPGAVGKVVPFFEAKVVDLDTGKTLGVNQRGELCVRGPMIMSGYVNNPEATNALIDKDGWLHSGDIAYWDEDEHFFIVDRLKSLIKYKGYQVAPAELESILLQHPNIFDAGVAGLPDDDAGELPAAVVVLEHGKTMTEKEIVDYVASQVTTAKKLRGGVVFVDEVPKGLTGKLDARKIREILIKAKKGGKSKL
SMILES,Potency [1],Potency [2],Potency [3],Potency [4],Potency [5],Potency [6],Potency [7],Potency [8],Potency [9],Potency [10],Potency [11],Potency [12],Potency [13],Potency [14],Potency [15],Potency [16],Potency [17],Potency [18],Potency [19],Potency [20]
COC1C=CO[C@@]2(C)Oc3c(C)c(O)c4c(O)c(c5c(nc6cc(C)ccn65)c4c3C2=O)NC(=O)/C(C)=C\C=CC(C)C(O)[C@@H](C)C(O)C(C)[C@@H](OC(C)=O)C1C (some centres undefined),inactive,3.16 µM (active),12.6 µM (active),10 µM (active),12 µM (active),13.5 µM (active),0.536 µM (active),12.6 µM (active),3.79 µM (active),5.01 µM (active),3.98 µM (active),5.01 µM (active),12.6 µM (active),11.2 µM (active),–,–,–,–,–,–
C[C@]1(c2ccccc2)OC(C(=O)O)=CC1=O,inactive,inactive,inactive,inactive,inactive,inactive,inactive,inactive,inactive,inactive,inactive,inactive,inactive,inactive,inactive,inactive,inactive,inactive,inactive,inactive
OCC1O[C@H](OC2C(CO)O[C@@](O)(CO)C2O)C(O)C(O)C1O (some centres undefined),–,inactive,inactive,inactive,inactive,inactive,inactive,inactive,inactive,inactive,inactive,inactive,inactive,inactive,inactive,inactive,inactive,inactive,inactive,inactive
NCC1CCC(N)C(O[C@@H]2C(O)[C@H](O[C@H]3OC(CO)C(O)C(N)C3O)[C@@H](N)C[C@H]2N)O1 (some centres undefined),inactive,–,inactive,inactive,inactive,inactive,inactive,inactive,inactive,inactive,inactive,inactive,inactive,inactive,inactive,inactive,inactive,inactive,inactive,inactive
Nc1nc2ncc(CNc3ccc(C(=O)NC(CCC(=O)O)C(=O)O)cc3)nc2c(=O)[nH]1 (centres undefined),–,inactive,inactive,–,inactive,–,inactive,inactive,inactive,inactive,inactive,inactive,inactive,inactive,inactive,inactive,inactive,inactive,inactive,inactive
CCCC(=O)O[C@]1(C(=O)CO)CCC2[C@@H]3CCC4=CC(=O)CC[C@]4(C)C3C(O)C[C@]21C (some centres undefined),inactive,inactive,inactive,inactive,inactive,inactive,inactive,inactive,inactive,inactive,inactive,inactive,inactive,inactive,inactive,inactive,inactive,inactive,inactive,inactive
COC(=O)C(Cc1ccccc1)NC(=O)C(N)CC(=O)O (stereo not drawn) (H-Asp-Phe-OMe; configuration not given here),–,inactive,inactive,inactive,inactive,inactive,inactive,inactive,inactive,inactive,inactive,inactive,inactive,inactive,inactive,inactive,inactive,inactive,inactive,inactive
CNC1C(OC2C(O[C@@H]3C(O)C(O)[C@@H](N=C(N)N)C(O)C3N=C(N)N)OC(C)[C@@]2(O)CO)OC(CO)C(O)C1O (some centres undefined),inactive,inactive,inactive,inactive,inactive,inactive,inactive,inactive,inactive,inactive,inactive,inactive,inactive,inactive,inactive,inactive,inactive,inactive,inactive,inactive
OCC1OC([S-])[C@H](O)C(O)C1O.[Au+] (some centres undefined),inactive,–,inactive,inactive,inactive,inactive,inactive,inactive,inactive,inactive,inactive,inactive,inactive,inactive,inactive,inactive,inactive,inactive,inactive,inactive
C[C@]12C=CC(=O)C=C1CCC1C2C(O)C[C@]2(C)C1CC[C@]2(O)C(=O)CO (some centres undefined),inactive,inactive,inactive,inactive,inactive,inactive,inactive,inactive,inactive,inactive,inactive,inactive,inactive,inactive,inactive,inactive,inactive,inactive,inactive,inactive
CCC(CCC(C)C1CCC2C3CC=C4CC(O)CC[C@@]4(C)C3CC[C@@]12C)C(C)C (some centres undefined),inactive,inactive,inactive,inactive,inactive,inactive,inactive,inactive,inactive,inactive,inactive,inactive,inactive,inactive,inactive,inactive,inactive,inactive,inactive,inactive
COc1ccc(CC(N)C(=O)NC2C(CO)OC(n3cnc4c(N(C)C)ncnc43)C2O)cc1 (centres undefined),inactive,0.316 µM (active),1 µM (active),1 µM (active),1.07 µM (active),1.07 µM (active),0.757 µM (active),0.355 µM (active),0.675 µM (active),0.316 µM (active),0.708 µM (active),0.891 µM (active),1.26 µM (active),0.891 µM (active),1.26 µM (active),1 µM (active),1.2 µM (active),0.891 µM (active),1.78 µM (active),3.55 µM (active)
CC(=O)N[C@H](CC(C)C)C(=O)O,inactive,inactive,inactive,inactive,inactive,inactive,inactive,inactive,inactive,inactive,inactive,inactive,inactive,inactive,inactive,inactive,inactive,inactive,inactive,inactive
CC1CCC(C(C)C)C(=O)C1 (centres undefined),inactive,inactive,inactive,inactive,inactive,inactive,inactive,inactive,inactive,inactive,inactive,inactive,inactive,inactive,inactive,inactive,inactive,inactive,inactive,inactive
CCC(C)C(=O)OC1CCC=C2C=CC(C)C(CCC3CC(O)CC(=O)O3)[C@@H]21 (some centres undefined),inactive,inactive,inactive,inactive,inactive,inactive,inactive,–,inactive,inactive,inactive,inactive,inactive,inactive,inactive,inactive,inactive,inactive,inactive,inactive
CC(=O)N[C@@H]1C(O)OC(CO)C(O)C1O (some centres undefined),inactive,–,inactive,inactive,inactive,inactive,inactive,–,–,inactive,inactive,inactive,inactive,inactive,inactive,inactive,inactive,inactive,inactive,inactive
C#C[C@]1(O)CCC2C3CCC4=CC(=O)CCC4C3CC[C@@]21C (some centres undefined),inactive,–,–,–,–,–,–,–,–,–,–,–,–,–,–,–,–,–,–,–
